# SARS PLP yeast: inhibitors of SARS-CoV papain-like protease in yeast; Potency, µM (highest dose often 32.9 µM), for the others: at the top dose activity, positive = growth rescue, actives largely listed as activators; AID 485353; S. cerevisiae expressing SARS-CoV PLpro, growth rescue; hit rate 0.19% among 330,000; also: potency is read from the fitted curve at half-maximal effect; 0% is about no effect; nearly all actives have a fitted effect of over 55% in size
# Cycloheximide cs: counter-screen for Shiga toxin inhibitors: cycloheximide protein synthesis inhibition. max response, %. hit rate 12% among 300,000. cell reporter, cycloheximide protein synthesis inhibition counterscreen; in the data active = max response mostly above about 13%, no sharp cut-off; inactive = mostly below about 14%; also: read at 38.3 µM for the half of the compounds with a filed dose; 0% is about no effect
# NS1 inh: inhibitors of influenza NS1 protein function. Potency, µM (series often up to 46.1 µM), inactives show at the top dose activity, positive = more growth. hit rate 0.4% among 270,000; also: potency is read from the fitted curve at half-maximal effect; actives are rising curves; nearly all actives have a fitted effect of over 50% in size
#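 In this qHTS, NS1 from influenza A is expressed in budding yeast, where it slows growth. Cells are switched from glucose to 2% galactose medium (pH 6.0, -URA), treated with compound, and growth recovery is read at OD600.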
# Pf growth 48h: P. falciparum growth inhibition at 48 hours (one generation); P. falciparum luciferase growth in erythrocytes, 48 h; Potency, µM (titrated, usually from 28.7 µM), inactives show at the highest dose activity change, negative = inhibition, most hits filed as inhibitors; hit rate 5.9% among 310,000; AID 504832; active = well fitted inhibition curve with a large enough effect; inconclusive = small, poorly fitted or top-dose-only effect, or another doubt; inactive = no such curve, though single readings can be large or run the other way; also: potency is read from the fitted curve at half-maximal effect; % is scaled to controls: 0 for no effect and ±100 for the full control effect
#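 First compound was added to culture medium, then infected red cells at 0.1% parasitemia and 2% hematocrit (final). After incubation at 37 C under 5% CO2, luciferase detection reagent was dispensed and light output recorded.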
# Shiga inhibitor: blocks Shiga toxin action in Vero cells; inhibition, % at 38.7 µM; hit rate 9.2% among 290,000; Vero cells, Shiga toxin protein synthesis inhibition reporter; in the data active = inhibition mostly above about 28%, no sharp cut-off; inactive = mostly below about 43%; also: 0% is about no effect
# Pf growth 96h: P. falciparum growth inhibition at 96 hours | Potency, µM (series often up to 28.7 µM), inactives show at the highest dose activity change, negative = inhibition, usual class: inhibitors | hit rate 6.9% among 320,000 | P. falciparum luciferase reporter growth, 96 h; active = well fitted inhibition curve with a large enough effect; inconclusive = small, poorly fitted or top-dose-only effect, or another doubt; inactive = no such curve, though single readings can be large or run the other way; also: potency is read from the fitted curve at half-maximal effect; % is scaled to controls: 0 for no effect and ±100 for the full control effect
#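 Delayed-death screen, second-generation endpoint: infected erythrocytes, 2% hematocrit, 0.05% parasitemia final; 96 hours at 37 C, 5% CO2; luciferase detection reagent; luminescence decrease equals reduced growth.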
# The depositor's hits bear a star; u = inconclusive; x = no result shown; + = active, no number; ! = repeats disagree; [ ] = remark or other dose. Hits are enriched below; roughly 21% of the tested compounds scored in any of these assays. Unless noted, calls follow the shape of the full dose curve.
SMILES,SARS PLP yeast,Cycloheximide cs,NS1 inh,Pf growth 48h,Shiga inhibitor,Pf growth 96h
Cc1c(O)ccc2cc(S(=O)(=O)c3ccccc3)c(=O)oc12,-1%,0,1%,7%[0.00184 µM],-1,12µM*
CCOc1ccc(NC(=O)[C@H](Cc2ccccc2)NC(=O)C2CCNCC2)cc1,3%,-3,-9%,-3%,29,u
Clc1ccc(-c2cn(-c3ccc(Cl)cc3)c3[n+]2CCCCC3)cc1,0%,-1,-3%,u,-2,u
COc1cc(C(=O)Nc2ccc(NC(C)=O)cc2)ccc1OCc1ccccc1,3%,9,x,5%,-9,-7%
Cc1nc(/N=C(\N)Nc2ccccc2)nc2ccccc12,-4%,16*,-9%,59%,43,-15%
CCCCN(CCCC)CCCN1CC(=O)N2[C@@H](Cc3c([nH]c4ccccc34)C2(C)C)C1=O,1%,-2,2%,9.3µM*,-2,u
CSc1nc(N)nc(SCC(=O)c2ccc(C)cc2)c1C#N,-1%,28*,0%,85%,+,u
CCOC(=O)c1c(-c2ccccc2)c2cc(OC)ccc2n1CCCN(C)C,-3%,-1,-7%,9.3µM*,-3,65%
O=C(NCc1ccccc1)c1cccc(NS(=O)(=O)c2cccc3cccnc23)c1,5%,1,23%,12%,-1,4%
COc1ccc(-c2[nH]ncc2-c2ccc(Cl)cc2)c(O)c1,x,20,-116%,12µM*,-16,4.1µM*
CC(=O)Nc1ccccc1C(=O)C(=O)Nc1ccccc1,2%,11,6%,64%,41,7.4µM*
COc1ccc(-n2c(O)c(C=Nc3ccccc3)c3ccccc3c2=O)cc1,0%,-9,x,-3%,-13,-8%
CC1(C)Cc2c(sc(NC(=O)c3ccccc3)c2C(=O)O)CO1,-2%,61*,-3%,64%,114*,-4%
Cc1sc(NC(=S)NC(=O)C2CCCCC2)c(C(N)=O)c1C,-18%,-4,18%,47%,14,4%
Cc1ccc(-n2nc3ccc(NC(=O)c4cccc([N+](=O)[O-])c4C)cc3n2)cc1,13%,28*,10%,33%,52,39%
COc1cc(C)ccc1OCC(=O)OCC(=O)NCC1CCCCC1,-4%,x,x,x,x,x
CCN(CC)c1ccc(S(=O)(=O)N2CCOCC2)cc1NC(=O)CNCc1ccccc1,1%,0,-6%,u,-6,u
Cc1cc(C)n(C(=O)c2ccc([N+](=O)[O-])cc2Cl)n1,3%,4,9%,-3%,x,42%
O=C(Cc1ccccc1)Nc1ccc(N2CCOCC2)cc1,0%,28*,4%,27%,46*,u
CNC(=O)COC(=O)c1ccc([N+](=O)[O-])cc1Cl,16%,-2,-5%,15%,-3,22%
CCOC(=O)c1sc(-c2ccc(OC)cc2)cc1N,-9%,44*,-3%,103%,132*,-9%[5.75 µM]
Cc1cc(OCC(=O)N(C)C2CCCCC2)cc(C)c1Cl,-3%,42*,x,-2%,91*,-5%
CC(C)C(NC(=O)c1ccccc1NC(=O)c1ccccc1)C(=O)NNC(=O)c1ccncc1 (stereo unspecified),1%,1,1%,u,-4,u
CCn1cnc2cc(NCc3nc4ccccc4n3C)ccc21,-6%,26*,-4%,104%,59*,3%
CS(=O)(=O)c1ccccc1C(=O)Nc1ccc(-c2nc3ccccc3[nH]2)cc1,5%,19*,-14%,85%,42*,85%
SMILES,SARS PLP yeast,Cycloheximide cs,NS1 inh,Pf growth 48h,Shiga inhibitor,Pf growth 96h
Cc1ccc(C(=O)O)cc1NS(=O)(=O)c1ccc2c(c1)oc(=O)n2C,14%,11,2%,19%,28,34%
COc1ccc(CCc2cc(OC)cc(=O)o2)cc1,0%,19*,-3%,9%,32,1.9µM*
O=C(N/N=C\c1cc(Br)c(Br)o1)c1cncc(Br)c1,-14%,-3,3%,6%,-7,-23%
CCCCc1cc(=O)oc2cc(OCC(=O)N3C[C@H]4C[C@@H](C3)c3cccc(=O)n3C4)ccc12,-16%,-1,5%,11%,-6,8.3µM*
C(=N\N1CCN(c2ccccn2)CC1)/c1ccccn1,-2%,49*,-4%,214%,37*,107%
COc1ccccc1Oc1ccc(Oc2ccccc2OC)cc1,-1%,41*,x,-23%,45,-28%
CCCCCC(=O)Nc1nc2ccccc2[nH]1,11%,32*,3%,345%,62*,95%
Cc1ccc(C)c(NC(=S)NNC(=O)c2csc(C(C)C)c2)c1,10µM*,18*,-9%,27%,28,-6%
CCCNc1oc(-c2cccc3ccccc23)nc1C#N,-1%,22*,4%,44%,69*,-3%
Cc1cc(Oc2ccc(-c3ccccc3)cc2)nc(N2CCOCC2)n1,2%,-5,-69%,u,-16,u
CCCS(=O)(=O)n1nc(-c2ccc(OC)cc2OC)cc1N,-7%,4,u,17%,15,u
O=C(Nc1ccc(F)cc1)c1ccc2nsnc2c1,-2%,46*,-33%,130%,64*,98%
O=C(Nc1ccccc1Cl)c1cnccn1,-1%,11,-16%,18%,41,-83%
Cc1cc(C)n2nc(CNS(=O)(=O)c3ccc(F)c(C)c3)nc2n1,0%,-1,-9%,-11%,-2,-5%
COc1ccc(CN2C(=O)C(=O)N(CC(N)=O)C2=O)cc1,-2%,-4,x,23%,-8,-2%
CCCCn1c(N)c(N(CCOC)C(=O)CN2c3ccccc3CC2C)c(=O)[nH]c1=O (stereo unspecified),-1%,1,x,-14%,-8,-11%
CCOc1ccc(S(=O)(=O)N(CC)CC(=O)NCc2cccnc2)cc1,2%,1,-8%,8%,-3,12µM*
Cc1sc2ncnc(N3CCC(C(=O)Nc4cc(Cl)ccc4Cl)CC3)c2c1C,-12%,x,x,u,x,u
Cc1cccn2c(=O)c3cc(S(=O)(=O)c4ccccc4)c(=N)n(Cc4ccco4)c3nc12,1%,11,11%,u,0,12%
CCC(=O)Nc1cccc(NC(=O)COc2ccc(OC)cc2)c1,3%,2,3%,20%,29,u
C=C1CC2C3CC[C@@]4(OCOC45COCO5)[C@@]3(C)C(O)CC2[C@@]2(C)CCC(=O)C=C12 (stereo partly specified),-8%,-4,7%,10µM*,-4,13µM*
COc1ccc(/C(N)=N/OC(=O)CSc2ccc(C)cc2)cc1,1%,-2,-71%,x,-7,32%
COc1ccc(OC)c(NC(=O)c2cccnc2Sc2cc(C)ccc2C)c1,u,-5,-11%,10µM*,-7,u
Cc1cccc(NS(=O)(=O)c2cc(C(=O)NCCC3=CCCCC3)ccc2Cl)c1,-4%,1,u,12%,-12,42%
